# Test results: PubChem BioAssay (Tox21)
# “And” between values parts separate entries of the source, which are not always exact repeats. Equal values may be shown once. Records with an inconclusive call do not appear. The source made the active and inactive calls. The call rests on the fitted dose curve; in most records, active means well fitted activation curve with a large enough effect in the repeat runs; inconclusive means weak or mixed curves, or effect the other way; inactive means no such curve, though single readings can be large or run the other way.
# Experiment: qHTS assay to identify small molecule agonists of the retinoic acid receptor (RAR) signaling pathway (AID 1159553)
# Details: C3RL4 RARE luciferase reporter, agonist, 6 h; series mostly up to 73.3 µM; activation: at the top concentration
# Text: National Center for Advancing Translational Sciences [NCATS] NIH Chemical Genomics Center [NCGC] U.S. Environmental Protection Agency [EPA] National Institutes of Environmental Health Sciences [NIEHS] National Toxicology Program [NTP] Assay overview: All-trans Retinoic acid (atRA) is the potent natural metabolite of retinol and plays an important role in normal embryonic development and maintenance of cellular phenotype in adult animals. atRA is the activating ligand for the retinoic acid receptors (RARs) which form heterodimers with retinoid X receptors (RXRs) on the retinoic acid response element (RARE). Through activation of the RAR/RXRs nuclear receptors, atRA regulates the transcription of a large number of protein-coding genes and regulatory RNAs. Intracellular levels of atRA are controlled by the retinol signaling pathway (RSP) that regulates the biosynthesis and catabolism of atRA to maintain physiological levels. Chemicals that interfere with the RSP can cause abnormal intracellular levels of atRA and therefore are potential developmental toxicants. To assess compounds for the potential adverse effect on embryonic development through interfering with retinol signaling, a cell-based RARE luciferase reporter gene assay was used. C3RL4 cell line (OARSA/CFSAN/FDA, Laurel, MD) was used to screen Tox21 10K compound library for identifying activators of the RSP.
# Assay Protocol Summary: C3RL4 cells were seeded at 1,000/well in 5 uL of assay medium into white solid 1,536-well tissue culture plates (Greiner Bio-One North America Inc. Monroe, NC) using a Multidrop Combi (Thermo Scientific, Waltham, MA) dispenser. After incubation at 37 C and 5% CO2 for an overnight, 23 nL of compounds dissolved in DMSO, positive control or DMSO only were transferred by a Pintool station (Kalypsys, San Diego, CA). After 6 hr incubation at 37 C and 5% CO2, 5 uL of Amplite Luciferase reagent (AAT Bioquest Inc. Sunnyvale, CA) was added to each assay plate using a Flying Reagent Dispenser (FRD) (Aurora Discovery, San Diego, CA). Luminescence was quantified on a ViewLux plate reader (PerkinElmer, Waltham, MA) after 30 min incubation at room temperature.
# On the % scale 0 is the no-effect control and ±100 the full control effect; potency means the concentration at half of the fitted maximal effect.
SMILES,Potency,activation
O=c1n(CC2CO2)c(=O)n(CC2CO2)c(=O)n1CC1CO1 (stereo not given),inactive,–
C/C=C/c1ccc(OCC)c(O)c1,54.5 µM (active),–
CC(C)(C)NCC(O)c1cc(O)cc(O)c1 (stereo not given),–,0.46% (inactive)
CC(C(O)c1ccc(O)cc1)N1CCC(Cc2ccccc2)CC1 (stereo not given),–,-3.98% (inactive)
O=Cc1ccc(Cl)cc1,–,1.62% (inactive)
CCCCCCCCCCCC[N+](C)(C)C,–,-9.13% (inactive)
Nc1nc(=S)c2[nH]cnc2[nH]1,inactive,–
C1COC(NC(C2CC2)C2CC2)=N1,–,-0.516% (inactive)
Nc1ccc2cc3ccccc3cc2c1,5.54 µM (active) and 34.4 µM (active),–
OCC(CO)N[C@H]1C[C@](O)(CO)[C@@H](O)[C@H](O)[C@H]1O,–,0.0009% (inactive)
CC1=CC(=O)c2ccccc2C1=O,–,5.77% (inactive)
CCCCN(CCO)CCCC,–,0.289% [at 94.8 µM] (inactive)
COc1ccc(Cc2cnc(N)nc2N)cc1OC,–,-0.568% (inactive)
Nc1cc(S(=O)(=O)O)cc2cc(S(=O)(=O)O)cc(O)c12,inactive,–
Oc1c(Cl)cc(Cl)cc1Sc1cc(Cl)cc(Cl)c1O,inactive,–
O=C(O)c1cccc(C(=O)O)c1,inactive,–
c1ccc2cc3c(ccc4ccccc43)cc2c1,2.74 µM (active) and 3.86 µM (active),–
Nc1nc2ccccc2[nH]1,inactive,–
CCc1cc(C(C)(C)C)c(O)c(C(C)(C)C)c1,inactive,–
Cc1occc(=O)c1OC(=O)C(C)C,–,-0.253% (inactive)

SMILES,Potency,activation
COC(=O)/C=C/c1ccccc1,–,-1.49% (inactive)
CC(=O)OCCOCCOCCOC(C)=O,–,0.818% (inactive)
CCCC(=O)c1ccccc1,–,0.733% (inactive)
CC(C)C(=O)c1c(C(C)C)nn2ccccc12,–,1.21% (inactive)
c1cnc2cc3c(cc2n1)C1CNCC3C1,–,0.769% (inactive)
O=C(O[C@@H]1Cc2c(O)cc(O)cc2O[C@@H]1c1cc(O)c(O)c(O)c1)c1cc(O)c(O)c(O)c1,inactive,–
NC(N)=Nc1nc(CSCC/C(N)=N/S(N)(=O)=O)cs1,inactive,–
NNCCc1ccccc1,1.37 µM (active) and 9.44 µM (active),–
O=C1Nc2ccccc2C1(c1ccc(O)cc1)c1ccc(O)cc1,–,-3.55% (inactive)
CCN(CC)C(=O)Nc1ccc(OCC(O)CNC(C)(C)C)c(C(C)=O)c1 (stereo not given),–,-0.294% (inactive)
O=C1CC2(CCCC2)CC(=O)N1CCCCN1CCN(c2ncccn2)CC1,inactive,–
Oc1c(Cl)cc(Cl)c(Cl)c1Cc1c(O)c(Cl)cc(Cl)c1Cl,–,4.96% (inactive)
COc1cc(C(=S)N2CCOCC2)ccc1O,–,-3.28% (inactive)
NC12CC3CC(CC(C3)C1)C2,–,0.859% (inactive)
CCCCC(CC)COC(=O)CC(C(=O)OCC(CC)CCCC)S(=O)(=O)O (stereo not given),inactive,–
COc1nc(C)nc(Cl)c1NC1=NCCN1,–,0.0426% (inactive)
CCC(C)(C)C(=O)O[C@H]1C[C@@H](C)C=C2C=C[C@H](C)[C@H](CC[C@@H]3C[C@@H](O)CC(=O)O3)[C@H]21,–,-7.09% (inactive)
CNC1(C)C2CCC(C2)C1(C)C (stereo not given),–,-0.352% (inactive)
[Cl][In]([Cl])[Cl],inactive,–
CC(C)(C)c1ccccc1,–,1.22% (inactive)
